According to PubChem BioAssay:
Several values for one entry are separate records, joined by “and”; a condition that tells them apart may be missing. Equal entries are not always repeated. Activity calls are given as the source filed them.

Tests used:
[1] = system: PRMT1 (protein arginine N-methyltransferase 1); assay: PRMT1 binders on small-molecule microarrays, primary screen, biochemical, small-molecule microarray, 635 nm fluorescence (AID 1088); settings: small-molecule microarray binding, higher = more signal;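 further: binding of Prmt1 protein to compounds spotted on small-molecule microarray slides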
[2] = yeast growth modulation, basal conditions, primary screen, YJM789 clinical isolate, OD600, 24 h (AID 1089);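 further: growth of clinical yeast isolate S. cerevisiae YJM 789 seeded 1000 cells per well; test concentration not given here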; settings: S. cerevisiae YJM789 growth, higher = more signal, called active from +8 up or from −8 down
[3] = fission yeast growth modulation, primary screen, strain 972, OD600, 24 h, no modulator (AID 1090);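 further: basal condition with compound alone and no growth modifier present; test concentration not given here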; settings: S. pombe 972 growth, higher = more signal, called active from +8 up or from −8 down
[4] = S. cerevisiae growth modulation with rapamycin, primary screen, strain BY4716, OD600, 96 h (AID 1091); settings: higher = more signal, called active from +8 up or from −8 down; further: test concentration not given here
[5] = molecular target: Torsin-1A-interacting protein 2 (Homo sapiens) (UniProt Q8NFQ8); assay: LULL1 binders on small-molecule microarray, primary screen, cell lysate, human LULL1 lysate, 635/667 nm fluorescence (AID 1092); settings: hLULL1 lysate binding, 635 nm fluorescence, higher = more signal;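 further: probe is lysate of COS7 cells overexpressing human LULL1; score merges per-feature 667 nm fluorescence with signal-to-noise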
Chain of Torsin-1A-interacting protein 2 (Homo sapiens) (Q8NFQ8 whole entry, looked up): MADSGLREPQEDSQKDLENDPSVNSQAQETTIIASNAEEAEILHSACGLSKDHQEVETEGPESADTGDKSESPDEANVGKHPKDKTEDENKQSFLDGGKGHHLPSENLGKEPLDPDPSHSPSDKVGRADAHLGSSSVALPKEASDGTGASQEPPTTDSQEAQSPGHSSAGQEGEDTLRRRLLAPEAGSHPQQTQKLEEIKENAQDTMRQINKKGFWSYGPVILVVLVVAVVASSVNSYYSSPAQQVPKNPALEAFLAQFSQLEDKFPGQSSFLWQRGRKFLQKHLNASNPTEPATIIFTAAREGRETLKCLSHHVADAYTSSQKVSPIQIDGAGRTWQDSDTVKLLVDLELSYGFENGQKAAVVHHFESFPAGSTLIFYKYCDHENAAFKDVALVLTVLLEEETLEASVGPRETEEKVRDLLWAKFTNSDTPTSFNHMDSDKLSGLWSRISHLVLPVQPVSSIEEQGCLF

[6] = E. coli growth modulation, two-sided OD650, primary screen, E. coli filamentation project, strain DRC41, 24 h (AID 1093); settings: OD650, 24 h, higher = more signal, called active from +8 up or from −8 down;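 further: MC1000 strain lacking acrAB efflux and sulA so SOS filamentation is blocked; test concentration not given here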
[7] = small-molecule microarray binders of probe aLefty2, primary screen, biochemical, biotinylated probe, 635/667 nm fluorescence (AID 1094); settings: higher = more signal;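 further: score merges spot fluorescence near 667 nm with spot signal-to-noise ratio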
[8] = system: Noggin (protein binding on small-molecule microarray); assay: Noggin binders on small-molecule microarray, primary screen, biochemical, 635/667 nm fluorescence (AID 1095); settings: 635 nm fluorescence, higher = more signal;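 further: score merges 667 nm feature fluorescence with signal to noise over triplicate slides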
[9] = molecular target: Neurogenic locus notch homolog protein 3 (Homo sapiens) (UniProt Q9UM47); assay: NOTCH3 binders on small-molecule microarray, primary screen, biochemical, 635/667 nm fluorescence (AID 1096); settings: NOTCH3 binding, 635 nm fluorescence, higher = more signal
Chain of Neurogenic locus notch homolog protein 3 (Homo sapiens) (Q9UM47 whole entry, looked up): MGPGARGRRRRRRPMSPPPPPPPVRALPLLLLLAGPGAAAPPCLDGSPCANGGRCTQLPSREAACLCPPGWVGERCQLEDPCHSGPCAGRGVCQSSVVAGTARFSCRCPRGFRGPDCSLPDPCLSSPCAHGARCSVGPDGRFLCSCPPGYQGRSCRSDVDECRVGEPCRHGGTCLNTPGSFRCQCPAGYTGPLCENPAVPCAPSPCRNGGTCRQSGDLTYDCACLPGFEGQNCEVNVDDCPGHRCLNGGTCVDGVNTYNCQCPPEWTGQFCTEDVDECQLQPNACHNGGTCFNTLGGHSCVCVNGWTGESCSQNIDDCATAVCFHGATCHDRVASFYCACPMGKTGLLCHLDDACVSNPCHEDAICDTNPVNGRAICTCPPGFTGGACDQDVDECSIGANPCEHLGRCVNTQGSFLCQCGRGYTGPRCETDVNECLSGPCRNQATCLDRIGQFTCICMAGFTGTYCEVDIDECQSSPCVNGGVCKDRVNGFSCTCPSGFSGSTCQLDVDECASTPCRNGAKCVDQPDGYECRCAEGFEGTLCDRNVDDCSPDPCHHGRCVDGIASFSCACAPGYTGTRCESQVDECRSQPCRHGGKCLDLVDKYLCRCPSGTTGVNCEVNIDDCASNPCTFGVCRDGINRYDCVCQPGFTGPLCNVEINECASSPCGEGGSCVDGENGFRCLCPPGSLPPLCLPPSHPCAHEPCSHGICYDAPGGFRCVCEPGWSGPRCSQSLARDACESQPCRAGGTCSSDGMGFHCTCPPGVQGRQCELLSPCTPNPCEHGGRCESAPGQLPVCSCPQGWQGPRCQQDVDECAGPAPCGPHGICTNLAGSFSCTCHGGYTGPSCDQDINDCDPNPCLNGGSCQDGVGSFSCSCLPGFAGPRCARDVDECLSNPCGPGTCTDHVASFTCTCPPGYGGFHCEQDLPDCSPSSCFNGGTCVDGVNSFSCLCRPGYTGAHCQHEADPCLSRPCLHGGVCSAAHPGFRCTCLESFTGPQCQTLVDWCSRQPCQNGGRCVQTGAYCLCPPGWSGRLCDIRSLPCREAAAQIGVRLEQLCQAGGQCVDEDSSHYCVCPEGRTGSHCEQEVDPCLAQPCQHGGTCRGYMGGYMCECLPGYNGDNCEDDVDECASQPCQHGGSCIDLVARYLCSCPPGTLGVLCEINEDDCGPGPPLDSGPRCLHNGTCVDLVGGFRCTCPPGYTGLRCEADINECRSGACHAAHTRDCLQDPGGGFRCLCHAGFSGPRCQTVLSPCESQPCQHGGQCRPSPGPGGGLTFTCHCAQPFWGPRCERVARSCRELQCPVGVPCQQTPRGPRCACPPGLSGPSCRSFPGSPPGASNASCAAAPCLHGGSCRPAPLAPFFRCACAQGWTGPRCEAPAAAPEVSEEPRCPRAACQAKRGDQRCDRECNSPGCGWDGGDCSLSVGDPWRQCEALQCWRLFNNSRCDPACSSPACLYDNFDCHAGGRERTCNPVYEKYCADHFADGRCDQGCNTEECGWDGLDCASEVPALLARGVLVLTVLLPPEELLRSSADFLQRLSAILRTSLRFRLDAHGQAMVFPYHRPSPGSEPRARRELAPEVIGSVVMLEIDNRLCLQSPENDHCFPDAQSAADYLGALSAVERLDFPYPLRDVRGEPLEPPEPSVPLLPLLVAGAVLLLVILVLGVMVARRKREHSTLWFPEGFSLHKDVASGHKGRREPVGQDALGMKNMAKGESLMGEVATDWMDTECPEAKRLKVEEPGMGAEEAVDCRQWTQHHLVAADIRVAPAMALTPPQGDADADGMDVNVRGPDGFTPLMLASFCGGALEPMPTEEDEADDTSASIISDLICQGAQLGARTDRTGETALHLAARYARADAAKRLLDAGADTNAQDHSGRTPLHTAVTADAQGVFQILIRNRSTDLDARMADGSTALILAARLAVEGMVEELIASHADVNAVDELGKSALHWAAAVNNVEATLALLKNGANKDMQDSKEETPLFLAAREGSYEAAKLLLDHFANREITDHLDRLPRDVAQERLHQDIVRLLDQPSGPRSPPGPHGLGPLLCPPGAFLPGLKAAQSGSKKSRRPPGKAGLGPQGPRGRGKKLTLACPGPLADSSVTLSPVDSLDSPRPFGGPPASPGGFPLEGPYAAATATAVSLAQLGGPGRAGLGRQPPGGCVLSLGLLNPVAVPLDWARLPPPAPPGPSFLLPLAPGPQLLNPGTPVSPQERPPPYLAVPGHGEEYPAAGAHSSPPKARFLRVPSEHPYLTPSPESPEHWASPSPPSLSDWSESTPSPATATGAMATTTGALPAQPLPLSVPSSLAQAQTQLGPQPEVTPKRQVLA

[10] = small-molecule microarray binders of probe aEGFR, primary screen, biochemical, biotinylated probe, 635/667 nm fluorescence (AID 1097); settings: higher = more signal;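 further: probe is a biotinylated anti-EGFR antibody binding compounds printed on slides; score combines fluorescence near 667 nm and signal to noise of each spot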
[11] = system: Plasmodium falciparum Sir2 (PF13_0152, Sir2A); assay: pfSir2 binders on small-molecule microarrays, primary screen, biochemical, small-molecule microarray, 635 nm fluorescence (AID 1098); settings: small-molecule microarray binding, fluorescence 635 nm; higher = more signal;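 further: score merges spot fluorescence intensity with its signal-to-noise ratio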
[12] = small-molecule microarray binders of probe aDKK1, primary screen, biochemical, biotinylated probe, 635/667 nm fluorescence (AID 1099); settings: higher = more signal;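 further: score merges 667nm spot fluorescence with signal to noise across triplicate slides; reference of the scale not given here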
[13] = small-molecule microarray binders of probe aCHRDL2, primary screen, biochemical, biotinylated probe, 635/667 nm fluorescence (AID 1100); settings: higher = more signal
[14] = splicing luciferase reporter signal modulators, primary screen, spliceosome inhibition project, cell-based, HEK293, splice +/- reporter (AID 1101); settings: luminescence, 24 h, higher = more signal, called active from +8 up or from −8 down;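 further: HEK293 cells carrying a splicing-competent luciferase reporter gene; test concentration not given here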
[15] = molecular target: Fibroblast growth factor 10 (Homo sapiens) (UniProt O15520); assay: FGF10 binders on small-molecule microarrays, primary screen, biochemical, small-molecule microarray, 635 nm fluorescence (AID 1102); settings: FGF10 binding, fluorescence 635 nm, higher = more signal
Chain of Fibroblast growth factor 10 (Homo sapiens) (O15520 whole entry, looked up): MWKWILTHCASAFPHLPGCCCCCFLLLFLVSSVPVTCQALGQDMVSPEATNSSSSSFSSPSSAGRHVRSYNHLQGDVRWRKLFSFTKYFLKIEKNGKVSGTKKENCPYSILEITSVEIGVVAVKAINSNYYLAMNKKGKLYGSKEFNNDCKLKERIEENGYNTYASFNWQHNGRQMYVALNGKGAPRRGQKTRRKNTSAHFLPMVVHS

[16] = system: glycogen synthase kinase-3 (GSK3A per assay name; protocol says GSK3B); assay: GSK3 binders on small-molecule microarrays, primary screen, biochemical, small-molecule microarray, 635 nm fluorescence, GSK3A (AID 1103); settings: small-molecule microarray binding, fluorescence 635 nm; higher = more signal; further: the record names both GSK3A and GSK3B
[17] = molecular target: Epidermal growth factor receptor (Homo sapiens) (UniProt P00533); assay: EGFR binders on small-molecule microarrays, primary screen, biochemical, small-molecule microarray, 635 nm fluorescence (AID 1104); settings: EGFR binding, higher = more signal;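 further: score merges 667 nm emission intensity with spot signal to noise over triplicate slides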
Chain of Epidermal growth factor receptor (Homo sapiens) (P00533 whole entry, looked up): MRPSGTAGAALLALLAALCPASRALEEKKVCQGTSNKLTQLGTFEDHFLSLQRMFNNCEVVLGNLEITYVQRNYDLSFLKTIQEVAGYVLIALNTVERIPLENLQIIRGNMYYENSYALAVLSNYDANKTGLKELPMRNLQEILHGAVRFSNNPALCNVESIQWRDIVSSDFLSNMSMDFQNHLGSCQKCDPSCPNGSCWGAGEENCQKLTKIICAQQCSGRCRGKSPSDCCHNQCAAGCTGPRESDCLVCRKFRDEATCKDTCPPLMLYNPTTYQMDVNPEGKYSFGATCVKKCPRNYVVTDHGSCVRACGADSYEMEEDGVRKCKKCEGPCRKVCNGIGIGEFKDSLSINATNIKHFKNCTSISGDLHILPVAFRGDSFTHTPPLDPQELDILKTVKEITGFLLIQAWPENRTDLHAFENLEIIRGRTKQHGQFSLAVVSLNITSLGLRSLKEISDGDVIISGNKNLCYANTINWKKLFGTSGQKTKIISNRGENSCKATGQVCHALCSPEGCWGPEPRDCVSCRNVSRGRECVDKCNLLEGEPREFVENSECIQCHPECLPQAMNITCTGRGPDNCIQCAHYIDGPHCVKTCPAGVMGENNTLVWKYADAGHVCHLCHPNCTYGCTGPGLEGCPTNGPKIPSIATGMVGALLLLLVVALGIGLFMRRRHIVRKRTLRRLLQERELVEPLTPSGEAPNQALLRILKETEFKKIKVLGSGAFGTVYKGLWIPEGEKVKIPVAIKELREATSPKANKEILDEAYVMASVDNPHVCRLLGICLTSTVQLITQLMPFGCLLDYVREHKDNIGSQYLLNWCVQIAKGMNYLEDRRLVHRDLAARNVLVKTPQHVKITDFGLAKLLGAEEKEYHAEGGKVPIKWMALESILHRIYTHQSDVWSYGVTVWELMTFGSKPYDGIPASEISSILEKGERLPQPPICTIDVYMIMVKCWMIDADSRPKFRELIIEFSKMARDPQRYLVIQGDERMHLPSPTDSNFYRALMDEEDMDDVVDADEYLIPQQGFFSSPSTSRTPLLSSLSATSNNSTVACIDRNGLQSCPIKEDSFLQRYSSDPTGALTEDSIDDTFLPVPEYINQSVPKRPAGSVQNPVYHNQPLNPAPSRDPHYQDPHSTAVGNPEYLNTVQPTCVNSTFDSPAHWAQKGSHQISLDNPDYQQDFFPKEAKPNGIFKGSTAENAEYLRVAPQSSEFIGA

[18] = molecular target: Follistatin-related protein 3 (Homo sapiens) (UniProt O95633); assay: FSTL3 binders on small-molecule microarrays, primary screen, biochemical, small-molecule microarray, 635 nm fluorescence (AID 1105); settings: FSTL3 binding, higher = more signal;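 further: score merges emission near 667 nm and signal to noise per printed spot across three slides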
Chain of Follistatin-related protein 3 (Homo sapiens) (O95633 whole entry, looked up): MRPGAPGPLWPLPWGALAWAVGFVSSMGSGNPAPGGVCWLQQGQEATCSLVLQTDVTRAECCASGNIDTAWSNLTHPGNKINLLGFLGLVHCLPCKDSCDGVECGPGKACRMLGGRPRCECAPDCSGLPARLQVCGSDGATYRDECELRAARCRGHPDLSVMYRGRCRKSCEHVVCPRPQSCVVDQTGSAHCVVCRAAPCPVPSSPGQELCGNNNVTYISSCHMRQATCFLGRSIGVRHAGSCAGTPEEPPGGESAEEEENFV

[19] = molecular target: Dickkopf-related protein 1 (Homo sapiens) (UniProt O94907); assay: DKK1 binders on small-molecule microarrays, primary screen, biochemical, small-molecule microarray, 635 nm fluorescence scan (AID 1106); settings: DKK1 binding, higher = more signal;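 further: score merges emission near 667 nm with signal to noise over three replicate slides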
Chain of Dickkopf-related protein 1 (Homo sapiens) (O94907 whole entry, looked up): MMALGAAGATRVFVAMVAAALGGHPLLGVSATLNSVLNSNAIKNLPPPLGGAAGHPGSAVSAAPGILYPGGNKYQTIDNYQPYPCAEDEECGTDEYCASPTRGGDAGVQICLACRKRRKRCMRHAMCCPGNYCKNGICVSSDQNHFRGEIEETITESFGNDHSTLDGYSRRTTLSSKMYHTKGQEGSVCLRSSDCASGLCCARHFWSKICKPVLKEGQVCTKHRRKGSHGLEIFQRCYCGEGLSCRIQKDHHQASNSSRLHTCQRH

[20] = system: Inhibin beta A chain (activin A); assay: INHBA (activin A) binders on microarrays, primary screen, biochemical, small-molecule microarray, 635 nm fluorescence scan (AID 1107); settings: small-molecule microarray binding, higher = more signal;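 further: mouse activin A protein probed at 4.33 µg/mL on printed slides; score merges bound-protein fluorescence near 667 nm with spot signal-to-noise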

| Structure (SMILES) | composite z-score [1] | z-score [2] | z-score [3] | z-score [4] | composite z-score [5] | z-score [6] | composite z-score [7] | composite z-score [8] | composite z-score [9] | composite z-score [10] | composite z-score [11] | composite z-score [12] | composite z-score [13] | z-score [14] | composite z-score [15] | composite z-score [16] | composite z-score [17] | composite z-score [18] | composite z-score [19] | composite z-score [20] |
| --- | --- | --- | --- | --- | --- | --- | --- | --- | --- | --- | --- | --- | --- | --- | --- | --- | --- | --- | --- | --- |
| C=CCN(CCCCC)C(=O)C1N(c2c(Cl)cccc2CO)C(=O)C2C(C(=O)O)C3C=CC21O3 (stereo not given) | 0.0842 and -0.629 | 0.006 (inactive) and 0.769 (inactive) | -0.456 (inactive) and -0.0109 (inactive) | 0.59 (inactive) and 0.045 (inactive) | -0.445 and -0.75 | 0.31 (inactive) and 0.437 (inactive) | 0.156 and -0.0555 | -2.4 and -2.23 | -0.676 and -0.842 | -0.441 and -0.411 | -0.116 and 0.397 | 0.784 and 0.13 | 0.479 and 1.12 | -0.282 (inactive) and -0.455 (inactive) | -1.35 and -1.3 | -0.607 and -1.18 | -3.02 and -1.91 | -2.09 and -2.23 | -2.91 and -2.56 | -1.96 and -1.99 |
| C=CCN(CCCC)C(=O)C1N(C(C)(C)CO)C(=O)C2C(C(=O)O)C3C=CC21O3 (stereo not given) | -0.278 and -1.01 | -0.412 (inactive) and 0.0394 (inactive) | 0.0945 (inactive) and 0.0925 (inactive) | -0.626 (inactive) and -0.302 (inactive) | -0.523 and -0.805 | -0.21 (inactive) and -0.367 (inactive) | -0.223 and -0.124 | -2.07 and -1.17 | -0.732 and -0.74 | -0.23 and -0.336 | 0.645 and 0.0697 | -0.188 and -0.123 | 0.717 and 0.644 | 0.395 (inactive) and 0.383 (inactive) | -1.84 and -0.834 | -2.07 and -1.67 | -1.97 and -1.42 | -2 and -2.8 | -2.4 and -1.9 | -3.85 and -3 |
| COC(=O)[C@@]1(Cc2ccccc2)[C@H]2c3cc(C(=O)N(C)C)n(C[C@H](O)CO)c3C[C@H]2CN1C(=O)c1ccccc1 | -0.576 and -0.197 | 0.745 (inactive) and 0.53 (inactive) | -0.421 (inactive) and 0.883 (inactive) | 0.565 (inactive) and 0.696 (inactive) | 3.69 and 2.3 | -0.527 (inactive) and -0.856 (inactive) | -0.052 and 0.0305 | -0.634 and -0.737 | -0.349 and -0.0109 | -0.228 and 0.0395 | 0.544 and 0.831 | 0.781 and 0.66 | 0.761 and 1.21 | -2.37 (inactive) and 1.46 (inactive) | -0.397 and 0.483 | -0.137 and -0.227 | -0.647 and 0.374 | -0.397 and 0.0048 | -0.907 and -0.236 | 0.985 and 1.1 |
| C=CCN(C(=O)C1N(C(C)(C)CO)C(=O)C2C(C(=O)O)C3C=CC21O3)C(C)(C)C (stereo not given) | -0.805 and -0.846 | 0.69 (inactive) and 1.34 (inactive) | 0.53 (inactive) and 0.365 (inactive) | 0.961 (inactive) and 1.35 (inactive) | -0.139 and 1.91 | -0.0599 (inactive) and 0.474 (inactive) | 0.003 and 0.146 | -2.82 and -3.2 | -1.74 and -1.4 | -0.347 and -0.228 | -0.0242 and 0.712 | 0.338 and 0.0018 | 1.06 and 1.01 | 0.153 (inactive) and -0.231 (inactive) | -0.95 and -1.33 | -1.24 and -1.03 | -2.18 and -1.68 | -2.45 and -2.42 | -2.28 and -3.04 | -3 and -3.14 |
